The subject of the experiment is MDA-MB-468. Put plainly: phospho-S6 immunofluorescence (DAPI-normalised), per-plate z-score; higher = higher phospho-S6 signal (less pathway suppression). To be noted: 24 h. How it is done:
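GPCR-targeted compound library (MedChemExpress HY-L006) tested on MDA-MB-468 PTEN-null TNBC cells in 384-well plates at 0.1, 1 or 10 uM, combined with vehicle, GDC0941 450 nM or lapatinib 1 uM, for 24 h. Phospho-S6 (S240/244) immunofluorescence normalised to DAPI and expressed as a per-plate z-score; values are the mean of biological triplicates.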

Counter-ions that a name gives are not always drawn.

As to `O=C(COc1ccc(C(=O)c2ccccc2)cc1)NC1CCN(Cc2ccccc2)CC1` [AdipoRon] (compound 10 µM), the “phospho-S6 immunofluorescence (z-score)” value reads like this: (co-treatment: GDC0941 450 nM) -4.84; (co-treatment: lapatinib 1 uM) -4.87; (co-treatment: vehicle) -1.92.

For the compound `C[C@H](NC(=O)c1cc(Cl)ccc1Oc1ccc(F)cc1)c1ccc(C(=O)O)cc1` (compound 10 µM), the “phospho-S6 immunofluorescence (z-score)” value (co-treatment: GDC0941 450 nM) was -0.64, the “phospho-S6 immunofluorescence (z-score)” value (co-treatment: lapatinib 1 uM) came to 0.18 and the “phospho-S6 immunofluorescence (z-score)” value (co-treatment: vehicle) was found to be 0.3.

For `CC(C)COc1ccc(CNC(=O)N(Cc2ccc(F)cc2)C2CCN(C)CC2)cc1` [Pimavanserin] (compound 10 µM), the “phospho-S6 immunofluorescence (z-score)” value was -2.66 (co-treatment: GDC0941 450 nM), -2.95 (co-treatment: lapatinib 1 uM) and -2.1 (co-treatment: vehicle).

In the case of `CCCCC(C)(O)C/C=C/[C@H]1[C@H](O)CC(=O)[C@@H]1CCCCCCC(=O)OC` (mixture of isomers) [Misoprostol] (compound 10 µM), the “phospho-S6 immunofluorescence (z-score)” value is 0.36 (co-treatment: GDC0941 450 nM), 0.67 (co-treatment: lapatinib 1 uM) and 1.59 (co-treatment: vehicle).

Regarding `CCCCCNC(=N)N/N=C/c1c[nH]c2ccc(OC)cc12` [Tegaserod (maleate)] (compound 10 µM), the “phospho-S6 immunofluorescence (z-score)” value is -6 (co-treatment: GDC0941 450 nM), -12.1 (co-treatment: lapatinib 1 uM) and -10.3 (co-treatment: vehicle).

Turning to `C[C@H](CCC(=O)O)[C@H]1CC[C@H]2[C@@H]3CC[C@@H]4C[C@H](O)CC[C@]4(C)[C@H]3C[C@H](O)[C@]12C` [Deoxycholic acid] (compound 10 µM), the “phospho-S6 immunofluorescence (z-score)” value (co-treatment: GDC0941 450 nM) was determined as 0.02, the “phospho-S6 immunofluorescence (z-score)” value (co-treatment: lapatinib 1 uM) stood at 0.6 and the “phospho-S6 immunofluorescence (z-score)” value (co-treatment: vehicle) was -0.17.

With `Cc1cc(C(C)(C)C)c(O)c(C)c1CC1=NCCN1` [Oxymetazoline (hydrochloride)] (compound 10 µM), the “phospho-S6 immunofluorescence (z-score)” value is, setting by setting: (co-treatment: GDC0941 450 nM) 0.28; (co-treatment: lapatinib 1 uM) -0.17; (co-treatment: vehicle) -0.03.

As for `CC(C)c1noc(N2CCC(COc3ccc(-c4ccc(S(C)(=O)=O)cc4)nc3)CC2)n1` (compound 10 µM), the “phospho-S6 immunofluorescence (z-score)” value is -2.9 (co-treatment: GDC0941 450 nM), -4.91 (co-treatment: lapatinib 1 uM) and -6.22 (co-treatment: vehicle).

For `CCCN(CCN1CCN(c2ccccc2OC)CC1)C1CCc2ncsc2C1` (configuration not stated) [ST-836 (hydrochloride)] (compound 10 µM), the “phospho-S6 immunofluorescence (z-score)” value (co-treatment: GDC0941 450 nM) was determined as 0.29, the “phospho-S6 immunofluorescence (z-score)” value (co-treatment: lapatinib 1 uM) was -0.62 and the “phospho-S6 immunofluorescence (z-score)” value (co-treatment: vehicle) was 0.1.

(Values after the supplement of paper PMC7411640.)
